Results filed as inconclusive are left out. Activity calls are given as the source filed them. The calls were made as follows, unless noted: active = hit-call score of the fitted dose curve at least 0.9, where 1 is the maximum; inconclusive = response in the unintended direction; inactive = score below 0.9.
Key:
[1] = ATG_TGFb_CIS: Attagene CIS-FACTORIAL HepG2 Assay for human Transforming Growth Factor (TGF) (AID 2282967; active = hit-call score of the fitted dose curve at least 0.9, where 1 is the maximum; inactive = score below 0.9); conditions: HepG2 Attagene CIS TGFb reporter, mRNA transcription; actives raise or lower the signal
Summary of the method: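 Bidirectional fitting relative to DMSO gave the endpoint. Underlying data: reporter mRNA from HepG2 cells carrying transiently transfected cis-regulated reporter constructs, harvested 24 h after dosing and analyzed by RT-PCR and capillary electrophoresis.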

[2] = target: Estrogen receptor (Homo sapiens) (UniProt P03372); assay: ATG_ERa_TRANS: Attagene TRANS-FACTORIAL HepG2 Assay for human Estrogen Receptor alpha (ERa) (AID 2282970); conditions: HepG2 Attagene TRANS ERa GAL4 reporter, mRNA
Summary of the method: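 Gal4-fusion ERa transactivation, measured as reporter transcript level in transiently transfected HepG2 cells. Exposure 24 h; RT-PCR plus capillary electrophoresis with fluorescence detection.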

[3] = target: Steroid hormone receptor ERR1 (Homo sapiens) (UniProt P11474); assay: ATG_ERRa_TRANS: Attagene TRANS-FACTORIAL HepG2 Assay for human Estrogen-Related Receptor alpha (ERRa) (AID 2282971); conditions: HepG2 Attagene TRANS reporter, ERRa transactivation
Summary of the method: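 HepG2 cells transiently transfected with GAL4-UAS reporter units and chimeric NR-Gal4 constructs; after 24 hour compound incubation, reporter mRNA quantified by RT-PCR, fluorescent labelling and capillary electrophoresis, gain of signal versus DMSO.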

[4] = target: X-box-binding protein 1 (Homo sapiens) (UniProt P17861); assay: ATG_Xbp1_CIS: Attagene CIS-FACTORIAL HepG2 Assay for human X-box Binding Protein 1 (XBP1) (AID 2282972; active = hit-call score of the fitted dose curve at least 0.9, where 1 is the maximum; inactive = score below 0.9); conditions: HepG2 XBP1 cis-element reporter, Attagene multiplex; actives raise or lower the signal
Summary of the method: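 Reporter transcripts were quantified by RT-PCR with fluorescent primer extension and capillary electrophoresis after 24 h chemical exposure. Cells: transiently transfected HepG2 carrying cis-regulated reporter constructs; data fitted bidirectionally relative to DMSO.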

[5] = ATG_M_19_TRANS: Attagene TRANS-FACTORIAL HepG2 Assay for M19 Transcription Factor (Internal Marker) (AID 2282974); conditions: HepG2 Attagene TRANS-FACTORIAL M19 internal marker reporter
Summary of the method: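 Multiplexed TRANS format: HepG2 liver cells bearing transient GAL4-UAS reporter units, chemical treatment 24 h, reporter transcripts quantified by RT-PCR plus capillary electrophoresis. DMSO defines baseline.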

[6] = ATG_GAL4_TRANS: Attagene TRANS-FACTORIAL HepG2 Assay for GAL4 (Internal Marker) (AID 2282976); conditions: HepG2 Attagene TRANS GAL4 internal marker reporter
Summary of the method: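 Background-control readout: GAL4-UAS reporter transcript in transiently transfected HepG2 cells after 24 h compound exposure. Measured by RT-PCR, 6-FAM primer extension, HpaI digest and capillary electrophoresis; gain-of-signal fit versus DMSO.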

[7] = target: Oxysterols receptor LXR-beta (Homo sapiens) (UniProt P55055); assay: ATG_LXRb_TRANS: Attagene TRANS-FACTORIAL HepG2 Assay for human Liver X Receptor beta (LXRb) (AID 2282981); conditions: HepG2 Attagene TRANS GAL4-LXRb reporter, mRNA
Summary of the method: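 Multiplexed reporter assay, HepG2, 24 h dosing. Fluorescence of labelled RT-PCR products after capillary electrophoresis gives transcript level; positive fitting direction relative to DMSO.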

[8] = target: Nuclear receptor subfamily 4 group A member 2 (Homo sapiens) (UniProt P43354); assay: ATG_NURR1_TRANS: Attagene TRANS-FACTORIAL HepG2 Assay for human Nuclear Receptor Related Protein 1 (NURR1) (AID 2282985); conditions: HepG2 Attagene TRANS reporter, mRNA readout
Summary of the method: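 Endpoint: reporter mRNA increase relative to DMSO. HepG2 cells transfected with reporter units, treated 24 h; RNA processed by RT-PCR, labelling, HpaI digestion and capillary electrophoresis.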

[9] = target: Transcriptional activator Myb (Homo sapiens) (UniProt P10242); assay: ATG_Myb_CIS: Attagene CIS-FACTORIAL HepG2 Assay for human Myeloblastosis (Myb) Proto-Oncogene Transcription Factor (AID 2282986; active = hit-call score of the fitted dose curve at least 0.9, where 1 is the maximum; inactive = score below 0.9); conditions: HepG2 Attagene CIS-FACTORIAL Myb reporter transcription; actives raise or lower the signal
Summary of the method: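 Using HepG2 liver cells bearing transiently transfected cis-promoter reporter constructs, the assay measures induction or loss of reporter mRNA after 24 hours of dosing. Detection used fluorescently labeled RT-PCR products separated by capillary electrophoresis.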

[10] = target: Nuclear respiratory factor 1 (Homo sapiens) (UniProt Q16656); assay: ATG_NRF1_CIS: Attagene CIS-FACTORIAL HepG2 Assay for human Nuclear Respiratory Factor 1 (NRF1) Orphan Gene (AID 2282987; active = hit-call score of the fitted dose curve at least 0.9, where 1 is the maximum; inactive = score below 0.9); conditions: HepG2 NRF1 cis-element reporter, Attagene multiplex; actives raise or lower the signal
Summary of the method: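 Reporter mRNA induction or loss in HepG2 cells after 24 h dosing; cis-regulated reporter constructs report endogenous transcription-factor activity. Quantified by RT-PCR/capillary electrophoresis fluorescence, DMSO-referenced.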

[11] = target: Nuclear receptor subfamily 1 group I member 3 (Homo sapiens) (UniProt Q14994); assay: ATG_CAR_TRANS: Attagene TRANS-FACTORIAL HepG2 Assay for human Constitutive Androstane Receptor (CAR) (AID 2282969); conditions: HepG2 Attagene TRANS-FACTORIAL CAR reporter;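 also: activators raise reporter mRNA above DMSO so AC50 marks induction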
Summary of the method: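 Transiently transfected HepG2, multiplex TRANS reporters (CAR-Gal4 chimera driving GAL4-UAS reporter). 24 h dosing. Readout: reporter transcript by RT-PCR + capillary electrophoresis, fluorescence intensity; positive direction vs DMSO.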

[12] = target: Androgen receptor (Homo sapiens) (UniProt P10275); assay: ATG_AR_TRANS: Attagene TRANS-FACTORIAL HepG2 Assay for human Androgen Receptor (AR) (AID 2282973); conditions: HepG2 Attagene TRANS-FACTORIAL AR reporter transcription
Summary of the method: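 HepG2 cells transiently transfected with AR-Gal4 chimera and GAL4-UAS reporter units; chemical exposure 24 h. Reporter mRNA quantified by RT-PCR with fluorescent labelling and capillary electrophoresis; gain-of-signal fitted against DMSO.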

[13] = target: Glucocorticoid receptor (Homo sapiens) (UniProt P04150); assay: ATG_GR_TRANS: Attagene TRANS-FACTORIAL HepG2 Assay for human Glucocorticoid Receptor (GR) (AID 2282978); conditions: HepG2 Attagene TRANS GR reporter, mRNA transcription;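 also: activators score as hits since higher reporter transcript over DMSO is fitted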
Summary of the method: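 Transiently transfected HepG2 cells express chimeric NR-GAL4 proteins acting on GAL4-UAS reporter units. Compounds are applied for 24 h. mRNA induction over DMSO is measured by capillary electrophoresis.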

[14] = target: Oxysterols receptor LXR-alpha (Homo sapiens) (UniProt Q13133); assay: ATG_LXRa_TRANS: Attagene TRANS-FACTORIAL HepG2 Assay for human Liver X Receptor alpha (LXRa) (AID 2282980); conditions: HepG2 Attagene TRANS reporter, LXRa transactivation
Summary of the method: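 HepG2 cells transiently transfected with GAL4-UAS reporter units for chimeric NR-Gal4 proteins, exposed to chemicals for 24 h. Reporter mRNA quantified by RT-PCR and capillary electrophoresis; gain of signal fitted relative to DMSO.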

[15] = ATG_M_06_TRANS: Attagene TRANS-FACTORIAL HepG2 Assay for M06 Transcription Factor (Internal Marker) (AID 2282983); conditions: HepG2 Attagene TRANS M06 internal marker reporter
Summary of the method: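 mRNA levels of a reporter transcript, quantified as FAM fluorescence on capillary electrophoresis, served as readout. HepG2 cells expressing exogenous GAL4-chimera reporter constructs were exposed for 24 h. Gain of signal over DMSO was evaluated.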

[16] = ATG_M_32_TRANS: Attagene TRANS-FACTORIAL HepG2 Assay for M32 Transcription Factor (Internal Marker) (AID 2282984); conditions: HepG2 Attagene TRANS M32 internal marker reporter
Summary of the method: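 Internal-marker readout from a multiplexed transcription reporter panel. HepG2 cells were transfected with GAL4-UAS reporter units, treated 24 hours, and reporter transcript levels determined by fluorescence after RT-PCR and capillary separation.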

[17] = target: Hepatocyte nuclear factor 4-alpha (Homo sapiens) (UniProt P41235); assay: ATG_HNF4a_TRANS: Attagene TRANS-FACTORIAL HepG2 Assay for human Hepatocyte Nuclear Factor 4 alpha (HNF4a) (AID 2282982); conditions: HepG2 HNF4a transactivation reporter, mRNA readout
Summary of the method: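 Endpoint reflects transcriptional activation of a GAL4-UAS reporter by an HNF4a-GAL4 chimera in transfected HepG2 cells, 24 h post-dosing. Fluorescence from RT-PCR products separated by capillary electrophoresis; DMSO baseline.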

[18] = target: Bile acid receptor (Homo sapiens) (UniProt Q96RI1); assay: ATG_FXR_TRANS: Attagene TRANS-FACTORIAL HepG2 Assay for Farnesoid X Receptor (FXR) (AID 2282979); conditions: HepG2 Attagene TRANS FXR-GAL4 reporter transcription;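 also: hits raise reporter mRNA above DMSO so AC50 marks FXR activation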
Summary of the method: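 HepG2 cells were transiently transfected with GAL4-UAS reporters driven by chimeric NR-Gal4 proteins and dosed for 24 h. Reporter mRNA was quantified by RT-PCR, fluorescent labelling, HpaI digestion and capillary electrophoresis, with gain of signal scored versus DMSO.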

[19] = target: Estrogen-related receptor gamma (Homo sapiens) (UniProt P62508); assay: ATG_ERRg_TRANS: Attagene TRANS-FACTORIAL HepG2 Assay for human Estrogen-Related Receptor gamma (ERRg) (AID 2282977); conditions: HepG2 Attagene TRANS reporter, ERRg transactivation;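 also: hits increase reporter signal over DMSO so potencies reflect activators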
Summary of the method: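 Exogenous NR-Gal4 chimera activity measured as reporter transcript induction after 24 h in transiently transfected HepG2 cells. RNA reverse-transcribed, PCR-amplified, 6-FAM-labelled and resolved by capillary electrophoresis; increase over DMSO baseline.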

Measured: outcome

Chain of Estrogen receptor (Homo sapiens) (P03372 whole entry, looked up, the tested form may be a part): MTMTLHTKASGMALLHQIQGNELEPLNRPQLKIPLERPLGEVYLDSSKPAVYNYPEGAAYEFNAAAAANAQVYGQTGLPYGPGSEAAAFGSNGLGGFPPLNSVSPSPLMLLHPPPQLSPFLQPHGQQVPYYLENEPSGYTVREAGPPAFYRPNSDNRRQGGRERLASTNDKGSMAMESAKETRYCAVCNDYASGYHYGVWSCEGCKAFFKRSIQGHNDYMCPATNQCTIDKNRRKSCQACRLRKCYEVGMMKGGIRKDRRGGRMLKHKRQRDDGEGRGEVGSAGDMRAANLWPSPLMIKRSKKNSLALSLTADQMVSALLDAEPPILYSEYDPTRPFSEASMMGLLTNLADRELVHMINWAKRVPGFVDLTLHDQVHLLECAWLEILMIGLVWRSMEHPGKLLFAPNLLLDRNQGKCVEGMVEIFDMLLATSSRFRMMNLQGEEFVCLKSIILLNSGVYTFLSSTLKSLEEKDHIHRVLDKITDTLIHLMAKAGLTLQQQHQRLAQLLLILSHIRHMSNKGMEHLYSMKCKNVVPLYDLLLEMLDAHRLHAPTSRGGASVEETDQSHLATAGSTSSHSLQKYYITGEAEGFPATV
Chain of Oxysterols receptor LXR-alpha (Homo sapiens) (Q13133 whole entry, looked up, the tested form may be a part): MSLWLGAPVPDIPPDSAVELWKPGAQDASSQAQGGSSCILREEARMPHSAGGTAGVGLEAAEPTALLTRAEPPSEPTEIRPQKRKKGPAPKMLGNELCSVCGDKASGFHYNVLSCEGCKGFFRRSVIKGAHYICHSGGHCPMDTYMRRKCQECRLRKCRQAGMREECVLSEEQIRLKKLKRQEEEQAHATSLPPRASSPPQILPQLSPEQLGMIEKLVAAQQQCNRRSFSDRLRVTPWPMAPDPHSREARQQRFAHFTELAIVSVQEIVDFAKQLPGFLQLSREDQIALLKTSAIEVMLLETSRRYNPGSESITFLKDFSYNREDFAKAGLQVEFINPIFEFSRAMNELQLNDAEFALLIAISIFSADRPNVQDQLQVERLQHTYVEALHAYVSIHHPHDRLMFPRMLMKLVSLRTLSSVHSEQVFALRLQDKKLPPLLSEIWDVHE
Chain of Transcriptional activator Myb (Homo sapiens) (P10242 whole entry, looked up): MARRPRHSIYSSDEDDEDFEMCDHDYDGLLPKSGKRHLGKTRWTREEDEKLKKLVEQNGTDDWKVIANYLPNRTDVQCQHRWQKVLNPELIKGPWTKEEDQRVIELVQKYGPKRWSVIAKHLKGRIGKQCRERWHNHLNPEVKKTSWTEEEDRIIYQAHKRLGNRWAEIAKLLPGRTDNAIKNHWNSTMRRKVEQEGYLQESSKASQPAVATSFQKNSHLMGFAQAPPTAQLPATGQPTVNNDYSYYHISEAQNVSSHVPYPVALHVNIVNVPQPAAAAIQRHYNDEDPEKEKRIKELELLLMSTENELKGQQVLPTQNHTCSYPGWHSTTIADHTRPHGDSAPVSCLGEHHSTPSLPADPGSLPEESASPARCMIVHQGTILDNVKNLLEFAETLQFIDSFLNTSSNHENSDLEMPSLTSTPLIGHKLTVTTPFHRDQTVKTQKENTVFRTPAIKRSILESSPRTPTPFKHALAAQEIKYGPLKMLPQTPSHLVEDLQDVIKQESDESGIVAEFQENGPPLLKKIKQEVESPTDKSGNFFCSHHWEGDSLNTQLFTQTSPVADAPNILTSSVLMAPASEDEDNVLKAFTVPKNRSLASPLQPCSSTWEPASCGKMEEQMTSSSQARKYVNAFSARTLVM
Chain of Glucocorticoid receptor (Homo sapiens) (P04150 whole entry, looked up, the tested form may be a part): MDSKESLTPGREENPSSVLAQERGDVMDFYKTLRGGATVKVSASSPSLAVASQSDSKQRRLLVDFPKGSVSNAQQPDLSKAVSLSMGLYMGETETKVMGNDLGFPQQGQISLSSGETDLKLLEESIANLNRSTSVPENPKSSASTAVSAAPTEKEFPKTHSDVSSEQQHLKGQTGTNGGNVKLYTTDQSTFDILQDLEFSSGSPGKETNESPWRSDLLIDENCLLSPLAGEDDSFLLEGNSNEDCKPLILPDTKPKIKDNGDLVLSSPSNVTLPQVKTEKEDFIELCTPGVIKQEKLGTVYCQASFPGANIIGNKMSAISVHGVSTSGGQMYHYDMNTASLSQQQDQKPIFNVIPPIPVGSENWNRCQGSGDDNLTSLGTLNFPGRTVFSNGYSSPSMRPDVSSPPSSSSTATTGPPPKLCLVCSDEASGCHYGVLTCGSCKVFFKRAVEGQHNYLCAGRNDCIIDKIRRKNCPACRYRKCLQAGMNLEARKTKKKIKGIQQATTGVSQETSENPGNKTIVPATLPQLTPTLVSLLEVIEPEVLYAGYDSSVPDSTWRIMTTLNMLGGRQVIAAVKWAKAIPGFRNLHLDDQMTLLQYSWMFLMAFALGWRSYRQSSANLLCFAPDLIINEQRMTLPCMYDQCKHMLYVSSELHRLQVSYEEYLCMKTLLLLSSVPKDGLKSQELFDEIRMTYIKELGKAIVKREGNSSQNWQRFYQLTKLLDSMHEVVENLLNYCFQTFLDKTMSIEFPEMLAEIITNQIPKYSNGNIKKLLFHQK
Chain of Nuclear respiratory factor 1 (Homo sapiens) (Q16656 whole entry, looked up): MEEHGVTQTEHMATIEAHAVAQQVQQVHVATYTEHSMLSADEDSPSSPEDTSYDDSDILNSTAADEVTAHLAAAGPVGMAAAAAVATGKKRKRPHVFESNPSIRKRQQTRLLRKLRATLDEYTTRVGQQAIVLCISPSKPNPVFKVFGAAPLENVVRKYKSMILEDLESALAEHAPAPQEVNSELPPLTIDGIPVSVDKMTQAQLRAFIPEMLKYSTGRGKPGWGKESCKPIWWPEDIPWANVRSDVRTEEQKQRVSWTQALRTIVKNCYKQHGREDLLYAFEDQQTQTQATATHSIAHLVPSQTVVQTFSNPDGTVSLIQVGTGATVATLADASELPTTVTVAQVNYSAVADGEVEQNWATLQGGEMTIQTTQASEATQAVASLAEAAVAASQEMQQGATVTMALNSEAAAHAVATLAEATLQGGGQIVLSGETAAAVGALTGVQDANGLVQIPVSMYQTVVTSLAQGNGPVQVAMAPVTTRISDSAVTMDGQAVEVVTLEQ
Chain of X-box-binding protein 1 (Homo sapiens) (P17861 whole entry, looked up): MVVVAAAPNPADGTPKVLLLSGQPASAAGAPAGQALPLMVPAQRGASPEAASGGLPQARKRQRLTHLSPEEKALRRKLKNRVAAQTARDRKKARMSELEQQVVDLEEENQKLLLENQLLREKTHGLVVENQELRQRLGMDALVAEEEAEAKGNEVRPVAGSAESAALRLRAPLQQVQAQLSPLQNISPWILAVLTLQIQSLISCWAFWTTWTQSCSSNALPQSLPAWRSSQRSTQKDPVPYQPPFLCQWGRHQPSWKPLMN
Chain of Nuclear receptor subfamily 1 group I member 3 (Homo sapiens) (Q14994 whole entry, looked up, the tested form may be a part): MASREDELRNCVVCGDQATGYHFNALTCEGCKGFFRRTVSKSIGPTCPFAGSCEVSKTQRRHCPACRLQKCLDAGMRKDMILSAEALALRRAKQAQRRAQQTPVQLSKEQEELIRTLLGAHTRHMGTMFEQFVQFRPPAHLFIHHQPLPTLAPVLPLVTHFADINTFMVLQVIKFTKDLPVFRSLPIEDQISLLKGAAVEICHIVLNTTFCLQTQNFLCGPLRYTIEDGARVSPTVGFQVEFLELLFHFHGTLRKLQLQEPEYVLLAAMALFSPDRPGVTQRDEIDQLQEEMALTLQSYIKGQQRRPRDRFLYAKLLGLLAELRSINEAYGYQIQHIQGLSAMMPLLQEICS
Chain of Oxysterols receptor LXR-beta (Homo sapiens) (P55055 whole entry, looked up, the tested form may be a part): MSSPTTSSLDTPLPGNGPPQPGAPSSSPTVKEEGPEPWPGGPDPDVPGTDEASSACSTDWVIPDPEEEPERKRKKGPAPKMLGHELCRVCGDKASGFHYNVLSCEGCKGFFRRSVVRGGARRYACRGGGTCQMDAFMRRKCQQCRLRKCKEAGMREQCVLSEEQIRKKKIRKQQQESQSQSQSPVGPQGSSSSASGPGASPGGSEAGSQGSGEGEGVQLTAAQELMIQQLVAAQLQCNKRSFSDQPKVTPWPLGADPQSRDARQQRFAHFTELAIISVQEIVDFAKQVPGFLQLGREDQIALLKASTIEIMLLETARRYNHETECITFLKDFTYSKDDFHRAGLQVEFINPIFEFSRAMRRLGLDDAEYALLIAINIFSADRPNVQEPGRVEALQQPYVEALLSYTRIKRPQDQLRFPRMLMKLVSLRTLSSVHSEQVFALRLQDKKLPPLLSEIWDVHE
Chain of Nuclear receptor subfamily 4 group A member 2 (Homo sapiens) (P43354 whole entry, looked up): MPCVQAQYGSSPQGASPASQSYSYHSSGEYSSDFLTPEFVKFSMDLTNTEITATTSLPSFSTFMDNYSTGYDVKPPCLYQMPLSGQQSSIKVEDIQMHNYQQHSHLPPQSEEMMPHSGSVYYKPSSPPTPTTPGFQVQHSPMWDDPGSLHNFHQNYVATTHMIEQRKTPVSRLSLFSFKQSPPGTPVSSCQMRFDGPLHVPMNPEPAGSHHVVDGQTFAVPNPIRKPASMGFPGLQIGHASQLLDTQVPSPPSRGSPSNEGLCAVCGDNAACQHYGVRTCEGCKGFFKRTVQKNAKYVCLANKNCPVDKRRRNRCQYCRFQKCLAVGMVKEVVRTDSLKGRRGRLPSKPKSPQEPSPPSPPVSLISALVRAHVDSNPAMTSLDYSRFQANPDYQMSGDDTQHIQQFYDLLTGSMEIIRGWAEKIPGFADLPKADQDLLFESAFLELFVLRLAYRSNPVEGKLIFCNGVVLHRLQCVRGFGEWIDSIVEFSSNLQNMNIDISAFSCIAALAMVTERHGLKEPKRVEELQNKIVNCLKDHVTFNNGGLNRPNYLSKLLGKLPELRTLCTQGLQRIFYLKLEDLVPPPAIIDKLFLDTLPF

N#Cc1cccnc1
inactive: [1] | [2] | [3] | [4] | [5] | [6] | [7] | [8] | [9] | [10]

Cc1cc(Cl)ccc1OCCCC(=O)O
inactive: [1] | [11] | [4] | [12] | [6] | [13] | [14] | [15] | [16] | [8] | [9] | [10]

C#CCO
inactive: [1] | [11] | [4] | [6] | [15] | [16] | [9] | [10]

CNC(=O)O/N=C/C(C)(C)S(C)(=O)=O
inactive: [1] | [11] | [4] | [5] | [16] | [8] | [9] | [10]

Nc1nc(N)nc(Cl)n1
inactive: [1] | [11] | [2] | [4] | [5] | [6] | [7] | [17] | [16] | [9] | [10]

CC(=O)C(F)(F)C(F)(F)F
inactive: [1] | [2] | [4] | [12] | [6] | [18] | [15] | [9] | [10]

Fc1cccc(Cl)c1CCl
inactive: [1] | [11] | [2] | [4] | [5] | [14] | [7] | [15] | [16] | [9] | [10]

O=c1[nH]c2ccccc2n1C1CCN(CCCC(c2ccc(F)cc2)c2ccc(F)cc2)CC1
inactive: [1] | [2] | [3] | [4] | [5] | [6] | [19] | [13] | [18] | [15] | [16] | [8] | [9] | [10]

Cc1cc(Cl)ccc1N
inactive: [1] | [11] | [4] | [5] | [6] | [13] | [14] | [15] | [16] | [9] | [10]
